From PubChem BioAssay
The source made the active and inactive calls.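 How the source made its calls, unless noted: active means mean inhibition above 46.68%, the untreated control wells mean plus 3 SD; inactive means the rest.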

Assays:
[1] = target: Nuclear receptor coactivator 3 (Homo sapiens) (UniProt Q9Y6Q9); assay: NCOA3 GAL4-fusion reporter inhibition – cell-based, luminescence, quadruplicate, confirmation (AID 588792;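 active means mean inhibition over 43.08%, the solvent-only control mean plus 3 SD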;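 further: 0% = DMSO treated cells and 100% = gossypol at 36 µM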); details: HEK293 GAL4-SRC3 luciferase reporter, at 3.6 µM, stronger effect = higher value
[2] = system: transactivating tegument protein VP16 (Human herpesvirus 1), Gal4-VP16 luciferase reporter; assay: repression of VP16-driven luciferase reporter – cell-based, luminescence, high throughput, counter-screen for SRC3 inhibitor project (AID 588794; in the data active means inhibition above about 30%); details: mammalian cells, at 3.6 µM, stronger effect = higher value
[3] = target: Nuclear receptor coactivator 1 (Homo sapiens) (UniProt Q15788); assay: NCOA1 GAL4-fusion reporter inhibition – cell-based, luminescence, quadruplicate, confirmation (AID 588820); details: HEK293 GAL4-SRC1 luciferase reporter, at 3.6 µM, stronger effect = higher value;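 further: 0% = DMSO wells and 100% = gossypol 36 µM treated wells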
[4] = repression of VP16-driven luciferase reporter – cell-based, luminescence, high throughput, counter-screen for SRC1 inhibitor project (AID 588824; in the data active means inhibition above about 25%); details: cell-based VP16 transactivation luciferase luminescence; at 3.6 µM; stronger effect = higher value

Nuclear receptor coactivator 3 (Homo sapiens), sequence (Q9Y6Q9 whole entry, looked up, the tested form may be a part): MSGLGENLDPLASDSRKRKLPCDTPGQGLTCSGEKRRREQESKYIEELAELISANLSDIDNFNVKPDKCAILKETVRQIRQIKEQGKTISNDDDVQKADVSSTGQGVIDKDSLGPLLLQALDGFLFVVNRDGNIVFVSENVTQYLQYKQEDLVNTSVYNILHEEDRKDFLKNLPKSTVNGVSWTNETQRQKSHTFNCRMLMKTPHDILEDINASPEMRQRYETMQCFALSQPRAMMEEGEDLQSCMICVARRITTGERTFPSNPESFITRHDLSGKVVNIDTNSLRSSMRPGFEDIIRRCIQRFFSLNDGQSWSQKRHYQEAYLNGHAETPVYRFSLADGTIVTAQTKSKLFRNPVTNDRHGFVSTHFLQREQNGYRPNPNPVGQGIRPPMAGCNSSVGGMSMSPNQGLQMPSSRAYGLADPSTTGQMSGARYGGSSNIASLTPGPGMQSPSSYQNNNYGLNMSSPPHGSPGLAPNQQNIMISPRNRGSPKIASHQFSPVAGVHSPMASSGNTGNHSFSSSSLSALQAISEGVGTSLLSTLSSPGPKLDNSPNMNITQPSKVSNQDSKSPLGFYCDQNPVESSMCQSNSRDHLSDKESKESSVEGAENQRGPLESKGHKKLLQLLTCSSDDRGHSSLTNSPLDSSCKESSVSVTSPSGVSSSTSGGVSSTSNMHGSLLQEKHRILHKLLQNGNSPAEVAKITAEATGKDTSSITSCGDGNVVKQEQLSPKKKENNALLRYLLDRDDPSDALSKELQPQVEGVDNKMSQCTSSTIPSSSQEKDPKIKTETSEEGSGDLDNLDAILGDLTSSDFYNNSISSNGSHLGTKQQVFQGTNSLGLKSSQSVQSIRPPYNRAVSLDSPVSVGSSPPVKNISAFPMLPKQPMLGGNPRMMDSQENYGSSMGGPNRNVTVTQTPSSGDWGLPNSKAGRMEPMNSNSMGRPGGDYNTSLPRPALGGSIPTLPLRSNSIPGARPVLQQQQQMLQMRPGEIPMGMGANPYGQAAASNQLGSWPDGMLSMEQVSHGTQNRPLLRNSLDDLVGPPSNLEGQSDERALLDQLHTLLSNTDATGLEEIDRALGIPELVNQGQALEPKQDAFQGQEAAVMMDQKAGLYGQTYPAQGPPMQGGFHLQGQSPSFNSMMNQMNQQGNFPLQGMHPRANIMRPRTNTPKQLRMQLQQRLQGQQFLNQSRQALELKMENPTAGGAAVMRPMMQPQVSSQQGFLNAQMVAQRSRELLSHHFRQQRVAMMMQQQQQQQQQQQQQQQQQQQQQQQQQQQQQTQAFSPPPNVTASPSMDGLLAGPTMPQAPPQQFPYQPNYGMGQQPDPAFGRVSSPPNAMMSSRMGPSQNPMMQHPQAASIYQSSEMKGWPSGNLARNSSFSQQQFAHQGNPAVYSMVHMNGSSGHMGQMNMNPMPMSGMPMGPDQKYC
Nuclear receptor coactivator 1 (Homo sapiens), sequence (Q15788 whole entry, looked up, the tested form may be a part): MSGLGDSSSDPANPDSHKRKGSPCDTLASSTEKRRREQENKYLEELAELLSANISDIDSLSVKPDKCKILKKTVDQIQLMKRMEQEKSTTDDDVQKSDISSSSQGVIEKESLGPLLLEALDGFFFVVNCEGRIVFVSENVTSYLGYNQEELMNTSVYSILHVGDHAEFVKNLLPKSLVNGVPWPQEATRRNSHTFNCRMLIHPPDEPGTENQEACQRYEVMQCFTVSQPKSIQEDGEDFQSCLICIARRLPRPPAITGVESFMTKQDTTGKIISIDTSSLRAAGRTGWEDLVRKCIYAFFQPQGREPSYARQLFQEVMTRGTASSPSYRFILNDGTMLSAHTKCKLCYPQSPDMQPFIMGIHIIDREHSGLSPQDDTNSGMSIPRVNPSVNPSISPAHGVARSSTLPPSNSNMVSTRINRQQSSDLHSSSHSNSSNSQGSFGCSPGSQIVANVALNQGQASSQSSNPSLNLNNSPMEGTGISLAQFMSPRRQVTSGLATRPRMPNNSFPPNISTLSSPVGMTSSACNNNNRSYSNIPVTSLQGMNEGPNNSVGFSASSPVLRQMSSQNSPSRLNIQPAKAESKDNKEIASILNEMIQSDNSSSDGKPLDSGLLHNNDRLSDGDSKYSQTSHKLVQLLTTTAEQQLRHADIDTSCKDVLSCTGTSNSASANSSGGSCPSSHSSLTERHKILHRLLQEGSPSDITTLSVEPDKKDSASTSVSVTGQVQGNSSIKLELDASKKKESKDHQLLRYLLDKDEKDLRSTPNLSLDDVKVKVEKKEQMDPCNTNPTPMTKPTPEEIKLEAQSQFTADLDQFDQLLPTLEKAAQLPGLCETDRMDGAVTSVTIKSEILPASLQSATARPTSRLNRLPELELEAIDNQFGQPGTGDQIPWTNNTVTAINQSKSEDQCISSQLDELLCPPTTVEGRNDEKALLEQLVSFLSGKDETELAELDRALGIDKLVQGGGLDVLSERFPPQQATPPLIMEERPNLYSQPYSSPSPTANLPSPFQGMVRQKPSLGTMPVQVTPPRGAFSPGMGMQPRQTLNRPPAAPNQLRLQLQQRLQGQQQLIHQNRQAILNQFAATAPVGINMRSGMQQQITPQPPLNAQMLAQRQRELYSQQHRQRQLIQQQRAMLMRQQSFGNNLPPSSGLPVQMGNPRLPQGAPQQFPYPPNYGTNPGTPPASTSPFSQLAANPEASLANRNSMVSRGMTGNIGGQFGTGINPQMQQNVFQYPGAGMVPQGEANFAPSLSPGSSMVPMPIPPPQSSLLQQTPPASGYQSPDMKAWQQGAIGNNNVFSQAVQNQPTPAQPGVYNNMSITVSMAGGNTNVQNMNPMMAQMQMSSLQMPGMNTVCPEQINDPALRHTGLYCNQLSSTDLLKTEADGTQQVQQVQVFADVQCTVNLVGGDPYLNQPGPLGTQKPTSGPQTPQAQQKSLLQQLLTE

SMILES	inhibition [1]	inhibition [2]	inhibition [3]	inhibition [4]
O=c1[nH]c(=O)n([C@H]2C[C@H](O)[C@@H](CO)O2)cc1F	60.6% (active)	31% (active)	46% (inactive)	35.4% (active)
COc1ccc2[nH]c3c(c2c1)CCNC3=O	53.2% (active)	42.7% (active)	62.3% (active)	33.7% (active)
c1cncc(CNc2ncnc3ccc(-c4ccoc4)cc23)c1	75.2% (active)	42.8% (active)	66% (active)	47.8% (active)
O=[N+]([O-])c1ccc(NC(c2ccccc2)c2ccc3cccnc3c2O)cc1 (stereo not given)	65% (active)	58.8% (active)	65.4% (active)	71.2% (active)
CC1CCc2c(sc(NC(=O)c3cccs3)c2C(=O)O)C1 (stereo not given)	33.8% (inactive)	60.6% (active)	11.8% (inactive)	54.1% (active)
O=C(N/N=C/c1cc(O)ccc1Br)c1cccnc1	17.6% (inactive)	37.5% (active)	19.8% (inactive)	39.3% (active)
COc1cc(/C=N/NC(=Nc2ccc(C)cc2)c2nc3ccccc3s2)ccc1O	35.6% (inactive)	9.45% (inactive)	11.4% (inactive)	-38% (inactive)
O=C(N/N=C/c1ccccc1O)/C(=C/c1ccccc1)CCO	16.7% (inactive)	18.1% (inactive)	20% (inactive)	19.2% (inactive)
CSc1ncnc2c1ncn2CC(=O)C1CCC2C3CCC4=CC(=O)CCC4(C)C3CCC12C (stereo not given)	19.5% (inactive)	12.2% (inactive)	-0.31% (inactive)	12.1% (inactive)
Cn1c(/C=C/c2ccc(Cl)cc2)c([N+](=O)[O-])c(=O)n(C)c1=O	39.6% (inactive)	35.7% (active)	36.3% (inactive)	28.6% (active)
Cc1c2ccncc2cc2c1[nH]c1ccccc12	48.7% (active)	33.5% (active)	48.4% (active)	19.9% (inactive)
O=C1CC(c2ccc3c(c2)OCO3)Sc2nc3ccccc3n21 (stereo not given)	-6.28% (inactive)	-34.8% (inactive)	-110% (inactive)	-73.2% (inactive)
O=C(Nc1cccnc1)c1ccc(C(=O)Nc2cccnc2)cc1	32.2% (inactive)	19.1% (inactive)	23.3% (inactive)	20.4% (inactive)
O=C(CNS(=O)(=O)Cc1ccccc1)NNc1ccccc1	3.12% (inactive)	12.1% (inactive)	12.8% (inactive)	16.3% (inactive)
CCCCCCCCCCCCCCCCCCNc1ccn(C2OC(COP(=O)(O)OCC3OC(n4cc(F)c(=O)[nH]c4=O)CC3O)C(O)C2O)c(=O)n1 (stereo not given)	52.3% (active)	38.7% (active)	51% (active)	31.2% (active)
c1nc(NCc2ccc3c(c2)OCO3)c2cc(-c3ccoc3)ccc2n1	70.4% (active)	51.5% (active)	54.8% (active)	45.4% (active)
COc1cc(C(=O)N/N=C(\c2ccccc2)c2ccccn2)cc(OC)c1OC	32.9% (inactive)	23.2% (inactive)	28.5% (inactive)	21.9% (inactive)
O=C(Nc1nc(-c2ccccc2)cs1)c1ccc(N2CCOCC2)c([N+](=O)[O-])c1	56.2% (active)	61.4% (active)	15.3% (inactive)	64.8% (active)
CC(=O)Nc1ccc(S(=O)(=O)c2ccnc3cc(Cl)ccc23)cc1	52.9% (active)	44.1% (active)	47% (active)	39.2% (active)
Cn1c(Sc2ccc(Cl)cc2)c(C=O)c2ccccc21	52.3% (active)	43.6% (active)	60% (active)	37% (active)
CN(Cc1ccccc1)c1ncnc(N)c1[N+](=O)[O-]	41.4% (inactive)	34.3% (active)	38.4% (inactive)	30% (active)
Fc1ccc(CSc2nnc(-c3ccncc3)o2)cc1	53.9% (active)	22.7% (inactive)	29.9% (inactive)	19.3% (inactive)
CC(=O)N1CCN(c2ncnc3ccccc23)CC1	29.2% (inactive)	26.3% (inactive)	45.1% (inactive)	26.3% (active)
CCn1nc(C)c(CNC(=O)c2cc(COc3ccc(F)cc3Cl)on2)c1C	12.7% (inactive)	28.5% (inactive)	8.35% (inactive)	20% (inactive)
CCOc1ccc(-n2c(C)c(C(C)=O)c3cc(O)ccc32)cc1	59.7% (active)	51.2% (active)	60.8% (active)	48.2% (active)
COc1ccc(Nc2ncnc3ccc(Br)cc23)cc1OC	61.3% (active)	40.6% (active)	50.7% (active)	42.2% (active)
CN(C)S(=O)(=O)c1ccc(-c2csc(N/N=C/c3ccco3)n2)cc1	-2.21% (inactive)	16.7% (inactive)	-22.3% (inactive)	20.1% (inactive)
O=C(/C=C/c1ccc(Cl)cc1)NC(=S)Nc1ccc(NC(=O)c2ccco2)cc1	29.7% (inactive)	63.8% (active)	45.1% (inactive)	65% (active)

SMILES	inhibition [1]	inhibition [2]	inhibition [3]	inhibition [4]
OCCNc1c2ccccc2nc2ccccc12	4.16% (inactive)	40.4% (active)	5.64% (inactive)	42.2% (active)
CCN(CC)CCCNc1ccc2ncn3c4ccc(O)cc4c(=O)c1c23	16.5% (inactive)	51.3% (active)	47.9% (active)	49.9% (active)
COc1cc(/C=C2\CC(C(C)(C)C)C/C(=C\c3cc(OC)c(OC)c(OC)c3)C2=O)cc(OC)c1OC (stereo not given)	58.4% (active)	19.3% (inactive)	19.8% (inactive)	18.4% (inactive)
Cc1[nH]ccc2cc3nc4ccccc4c3cc12	13.9% (inactive)	36.2% (active)	31.7% (inactive)	39.4% (active)
O=C(CCCOc1ccc(Cl)cc1Cl)N/N=C/c1ccccc1O	26.1% (inactive)	22.3% (inactive)	29.5% (inactive)	15.2% (inactive)
Cc1ccc(NC(=O)C2CCN(c3ncnc4sc(C)c(C)c34)CC2)cc1S(=O)(=O)N(C)C	10.3% (inactive)	12.1% (inactive)	17.6% (inactive)	1.39% (inactive)
CC(C)n1cnc2c(NCc3ccccc3)cc(N[C@H](C)CO)cc21	16.4% (inactive)	87.3% (active)	35.6% (inactive)	8.74% (inactive)
COc1ccc(-c2cnc(N)nc2-c2ccc(OC)cc2O)cc1	22.5% (inactive)	13.7% (inactive)	29.7% (inactive)	18.4% (inactive)
O=C(NC(=O)N1CCN(c2cccc(Cl)c2)CC1)c1ccccc1	23.9% (inactive)	43.6% (active)	17.9% (inactive)	41.2% (active)
CCOC(=O)CC(=O)CSc1nccc(-c2cccnc2)n1	37.5% (inactive)	15.3% (inactive)	16.4% (inactive)	10.1% (inactive)
O=[N+]([O-])c1ccc(Oc2ccc(F)cc2)c2ccncc12	46.8% (active)	36% (active)	47.6% (active)	35.4% (active)
O=C(N/N=C/c1ccc(O)cc1O)/C(=C/c1ccccc1)CCO	22.1% (inactive)	20.7% (inactive)	31.7% (inactive)	24% (inactive)
O=c1[nH]c(=O)n(C2C[C@H](O)[C@@H](CO)O2)cc1C(F)(F)F (stereo not given in full)	45.7% (active)	40% (active)	54.4% (active)	44.3% (active)
CC(C)c1ccc(-c2csc(NC(=O)c3cccs3)c2C(=O)O)cc1	8.33% (inactive)	18.6% (inactive)	-2.31% (inactive)	33.9% (active)
Cn1c(C(=O)O)c(CC(=O)Nc2ccc3c(c2)OCCO3)c2ccccc21	19.4% (inactive)	3.77% (inactive)	-17.2% (inactive)	-7.4% (inactive)
O=C(COc1ccccc1O)NNc1ccccc1	11.6% (inactive)	24% (inactive)	-12.2% (inactive)	29.2% (active)
Cc1nc(N)nc(N)c1-c1ccc(Cl)c(Cl)c1	58.5% (active)	24.5% (inactive)	54.2% (active)	33.6% (active)
NC(=S)N/N=C1\CCSc2ccc(Cl)cc21	39.3% (inactive)	22.9% (inactive)	6.53% (inactive)	16.1% (inactive)
Nc1nc(=O)n(C2OC(CO)C(O)C2O)cc1F (stereo not given)	13.6% (inactive)	31.5% (active)	40.1% (inactive)	38.9% (active)
O=C(C1CCC(CNS(=O)(=O)c2cccs2)CC1)N1CCN(c2ccc(Cl)cc2)CC1 (stereo not given)	13.8% (inactive)	30.5% (active)	14.9% (inactive)	34.6% (active)
CN1CCN(c2ncnc3scc(-c4ccccc4Cl)c23)CC1	59.6% (active)	41.5% (active)	55.4% (active)	44.3% (active)
COc1cc(-c2cc3nc4ccccc4n3c(N)c2C#N)cc(OC)c1OC	14.5% (inactive)	-16.8% (inactive)	-42.6% (inactive)	-12.8% (inactive)
NC(=S)NN=Cc1nccc2c(N)cccc12	72.3% (active)	17.2% (inactive)	47.8% (active)	8.49% (inactive)
CC(C)(C)NC(=O)C(c1ccncc1)N(Cc1cccs1)C(=O)Cn1nnc(-c2ccc(F)cc2)n1 (stereo not given)	59.4% (active)	35% (active)	43% (inactive)	29.1% (active)
O=C(N/N=C/c1ccccc1O)c1cccc(C(F)(F)F)c1	57.9% (active)	43.2% (active)	65.9% (active)	48.8% (active)
CC(C)(C)[C@H]1C=C(C(=O)Nc2ccccc2)O[C@@H](OCCCCO)C1	-13.7% (inactive)	-16.4% (inactive)	-41.4% (inactive)	-38% (inactive)
COc1cc(C(=O)OCC(=O)Nc2sccc2C(N)=O)cc(OC)c1OC	42.7% (inactive)	10.3% (inactive)	-42.7% (inactive)	5.18% (inactive)
